Experimental findings from PubChem BioAssay (NCATS) are described below.

Records with an inconclusive call do not appear. Calls of active or inactive are those of the source. Unless noted, the call rests on the fitted dose curve; in most records, active means well fitted curve in the direction sought with a large enough effect; inconclusive means small, poorly fitted or top-dose-only effect, or another doubt; inactive means no such curve, though single readings can be large; an effect the other way counts as inactive or inconclusive.

Experiment [1] in a line: Immunotoxin (SS1P) sensitization/mitigation study. Vehicle arm (DMEM) (AID 1159513; call rule not given here).
Experiment [2] in a line: High-throughput drug toxicity screening in the BPDCN cell line Gen2.2 (AID 1224824; call rule not given here;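 further: cells exposed to compounds for 48 h before reading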). The note with it: Gen2.2 BPDCN cells; at 45.8 µM (top of the series). The gist of the method: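 CellTiter-Glo luminescence after 48 h compound exposure of Gen2.2 cells; percent activity set with DMSO as 100% and bortezomib (9.2 uM final) as 0%. Cells seeded at 500 per well, RPMI + 10% FBS, 37 °C.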

Experiment [3] in a line: High-throughput drug toxicity screening in the BPDCN cell line Cal-1 (AID 1224825; call rule not given here). The note with it: Cal-1 BPDCN cell viability, qHTS; at 45.8 µM (top of the series). An outline of the steps:
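Viability of the BPDCN line Cal-1 is measured as ATP-based luminescence (CellTiter-Glo) following 48 h incubation with compounds. Percent activity uses DMSO-treated wells as 100% and 9.2 uM bortezomib as 0%.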

Experiment [4] in a line: qHTS assay for measurement of the activity of small molecule inhibitors on Zika virus induced Caspase-3 activity in human iPSC derived neural progenitor cells (hNPCs) (AID 1224857). Further: % of control where 0% means no effect; nearly all actives have a fitted effect of over 65% in size. An outline of the steps: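 After overnight (16–20 h) culture at 350 cells/well, hNPCs get compound, then ZIKV 2 FFU/cell one hour later. Six hours on, Caspase-Glo 3/7 is added and luminescence measured.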

Experiment [5] is described as follows: qHTS assay for measurement of the activity of small molecule inhibitors on Zika virus induced Caspase-3 activity in human astrocytoma cells (AID 1224859).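 Further: plate controls were ZIKV-infected untreated cells for no effect and uninfected cells for full effect.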 The gist of the method: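 Inhibition of Zika-induced caspase-3/7 activity: SNB-19 cells, 1 h compound pretreatment, ZIKV 2 FFU/cell for 6 h at 37 C, Caspase-Glo luminescence read-out.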
The nature of experiment [6]: qHTS Screen of the MIPE 4.0 Collection Against Ewings Sarcoma (RDES) (AID 1259252). Further: nearly all actives have a fitted effect of over 35% in size. Further: potency means the concentration at half of the fitted maximal effect. An outline of the steps: (§1)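 Measured: ATP luminescence (CellTiter-Glo) 10 min after reagent addition, following 48 h drug treatment. Relative luciferase units converted to percent activity, with no-cell wells as full and DMSO wells as zero inhibition.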
The nature of experiment [7]: qHTS Screen of the MIPE 4.0 Collection Against Ewings Sarcoma (TC71) (AID 1259253). Further: nearly all actives have a fitted effect of over 40% in size. Further: potency means the concentration at half of the fitted maximal effect. The gist of the method:
as §1
On the technique in general: qHTS replaces the single test concentration by a dilution series.

A short description of experiment [8]: qHTS Screen of the MIPE 4.0 Collection Against Ewings Sarcoma (EW8) (AID 1259255). Further: nearly all actives have a fitted effect of over 35% in size. Further: potency means the concentration at half of the fitted maximal effect.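 On viability: 100% = DMSO-treated cells and 0% = medium-only wells without cells.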 The gist of the method: as §1
The nature of experiment [9]: qHTS Screen of the MIPE 4.0 Collection Against Ewings Sarcoma (TC32) (AID 1259256). Further: nearly all actives have a fitted effect of over 45% in size. Further: potency means the concentration at half of the fitted maximal effect. An outline of the steps: as §1
Experiment [10] in a line: P-glycoprotein substrates identified in KB-8-5-11 adenocarcinoma cell line, qHTS therapeutic library screen (AID 1346987). Further: nearly all actives have a fitted effect of over 65% in size. Further: potency means the concentration at half of the fitted maximal effect. An outline of the steps:
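Luminescence from CellTiter-Glo, read 5 min after addition, quantified survival of KB-8-5-11 (P-gp-overexpressing) cells exposed to compounds for 72 h. AC50 was derived from concentration-response curves.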

On to `CC(=O)NCCC(=O)N[C@@H](CCC(N)=O)C(=O)N[C@@H](CO)C(=O)N[C@@H](CCC(N)=O)C(=O)N[C@@H](CCC(N)=O)C(=O)N[C@H](C(=O)N[C@@H](Cc1ccccc1)C(=O)N[C@]1(C)CCCCCCC=CCCC[C@@](C)(C(=O)N[C@@H](CCC(N)=O)C(=O)N[C@@H](CC(N)=O)C(N)=O)NC(=O)[C@H](CC(C)C)NC(=O)[C@H](CC(C)C)NC(=O)[C@@H](CCCNC(=N)N)NC(=O)[C@H](Cc2c[nH]c3ccccc23)NC(=O)[C@H](CC(C)C)NC(=O)[C@H](CC(N)=O)NC1=O)[C@H](C)O`, for which, in [1], the Potency entry was “inactive”.

In the case of `O=C(O)c1ccc(O)c2ncc(N3CCOCC3)cc12`, in experiment [1], the Potency result was “inactive”.

Regarding `C[C@@]12OC(=O)[C@]1([C@@H](O)[C@@H]1C=CCCC1)NC(=O)[C@H]2CCCl`, the cell viability, % of control (lower = more cytotoxic) in experiment [2] was found to be 5.68%. Further, the viability (% of control) in experiment [3] is 3.86%. The Potency result in experiment [4] and in experiment [5] was “inactive” each time. The Potency was 37.2 nM (active) in experiment [6], 29.6 nM (active) in experiment [7] and 26.4 nM (active) in experiment [8].

With `C#CC1(O)CCC2C3CCC4=CC(=O)CCC4(C)C3CCC21C` (stereo unspecified), the cell viability, % of control (lower = more cytotoxic) in [2] worked out at 168%. In experiment [3], the viability (% of control) was 100%. The Potency entry in [4], in [5], in experiment [6], in experiment [7], in experiment [8] and in experiment [9] was “inactive” in each case. For the same compound, the Potency entry in [10] is “inactive”.

Take `CCOP(=O)(OCC)C(C)NC(=O)N(CCCl)N=O` (stereo unspecified): the cell viability, % of control (lower = more cytotoxic) in experiment [2] came to 109%. The viability (% of control) in [3] was 103%. Besides, the Potency entry in experiment [4], in experiment [5], in experiment [6], in experiment [7], in experiment [8] and in experiment [9] was “inactive” throughout.

As for `C=C[C@@H]1CN2CCC1C[C@@H]2[C@@H](O)c1ccnc2ccccc12` (stereo partly specified), the cell viability, % of control (lower = more cytotoxic) in experiment [2] was found to be 220%. For the same compound, the viability (% of control) in experiment [3] came to 93.3%. In addition, the Potency entry in [4] and in experiment [5] was “inactive” each time. Besides, the Potency is 16600 nM (active) in [6] and 18700 nM (active) in experiment [7].

In the case of `CC1=C(O)C(=O)C=C2C1=CC=C1[C@@]2(C)CC[C@@]2(C)[C@@H]3C[C@](C)(C(=O)O)CC[C@]3(C)CC[C@]12C`, the cell viability, % of control (lower = more cytotoxic) in experiment [2] was found to be 12.3%. In addition, in experiment [3], the viability (% of control) stood at 7.21%. Besides, the Potency entry in experiment [4] and in [5] was “inactive” throughout. For the same compound, the Potency is 1320 nM (active) in experiment [6]; 1180 nM (active) in experiment [7]; 935 nM (active) in experiment [8]; 833 nM (active) in [9]; 2960 nM (active) in experiment [10].
